Reference: PubChem BioAssay (NCATS)
Inconclusive results are not listed. Unless noted, the call rests on the fitted dose curve; in most records, active means well fitted curve in either direction with a large enough effect (not every such curve was filed as active); inconclusive means small, poorly fitted or top-dose-only effect, or another doubt; inactive means flat fitted curve, though single readings scatter.

Columns and labels:
[1] = AP1 Signaling Pathway (AID 357); conditions: ME-180 AP-1-bla reporter, EGF-induced, beta-lactamase ratio, 5 h; at 17.2 µM (top of the series) unless noted;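 further: ME-180 reporter cells stimulated with EGF at its EC50 level; on the % scale 0 is the no-effect control and ±100 the full control effect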
Procedure, shortened: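 Titration-series screen for positive or negative modulators of EC50 EGF-induced signaling in ME-180 cells carrying an AP-1-driven beta-lactamase reporter. After 5 hours at 37 degrees Celsius, CCF4 460nm/530nm emission ratio gave %Activity; AC50 values derived.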

[2] = NFAT Signaling Pathway (AID 444); conditions: Jurkat NFAT-bla M1, carbachol, beta-lactamase ratio, 5 h; at 17.2 µM (top of the series) unless noted;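 further: carbachol stimulus at about its EC50 of 1 µM final; on the % scale 0 is the no-effect control and ±100 the full control effect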
Procedure, shortened: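 Jurkat cells with NFAT-driven β-lactamase reporter and co-expressed M1 receptor, stimulated with carbachol (final 1 uM, ~EC50), compound titration, 5 h at 37 °C. CCF4 loaded 1 h at RT; 460/530 nm ratio gave %activity and AC50.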

[3] = Stat Signaling Pathway (AID 446); conditions: ME-180 (cervical carcinoma) SIE beta-lactamase reporter, IL-6 stimulated, 5 h; at 17.2 µM (top of the series) unless noted;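 further: ME-180 cervical cancer cells given 40 pM IL-6 alongside compound; SIE-controlled beta-lactamase reporter measured as 460/530 nm FRET emission ratio; on the % scale 0 is the no-effect control and ±100 the full control effect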
Procedure, shortened: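 FRET read-out (405 nm excitation, 460/530 nm emission) of a beta-lactamase reporter under a STAT-inducible element in ME-180 cervical carcinoma cells. Cells with compound receive 40 pM IL-6 for 5 h. Values are normalised to AC90 stimulation and AC90 JAK-inhibitor controls.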

[4] = target: Glucocorticoid receptor (Homo sapiens) (UniProt P04150); assay: GR-GFP Redistribution (AID 450;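 active means compounds whose dose series gives a full or clear partial fitted curve of increased nuclear translocation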; further: potency means the concentration at half of the fitted maximal effect)
Chain of Glucocorticoid receptor (Homo sapiens) (P04150 whole entry, looked up): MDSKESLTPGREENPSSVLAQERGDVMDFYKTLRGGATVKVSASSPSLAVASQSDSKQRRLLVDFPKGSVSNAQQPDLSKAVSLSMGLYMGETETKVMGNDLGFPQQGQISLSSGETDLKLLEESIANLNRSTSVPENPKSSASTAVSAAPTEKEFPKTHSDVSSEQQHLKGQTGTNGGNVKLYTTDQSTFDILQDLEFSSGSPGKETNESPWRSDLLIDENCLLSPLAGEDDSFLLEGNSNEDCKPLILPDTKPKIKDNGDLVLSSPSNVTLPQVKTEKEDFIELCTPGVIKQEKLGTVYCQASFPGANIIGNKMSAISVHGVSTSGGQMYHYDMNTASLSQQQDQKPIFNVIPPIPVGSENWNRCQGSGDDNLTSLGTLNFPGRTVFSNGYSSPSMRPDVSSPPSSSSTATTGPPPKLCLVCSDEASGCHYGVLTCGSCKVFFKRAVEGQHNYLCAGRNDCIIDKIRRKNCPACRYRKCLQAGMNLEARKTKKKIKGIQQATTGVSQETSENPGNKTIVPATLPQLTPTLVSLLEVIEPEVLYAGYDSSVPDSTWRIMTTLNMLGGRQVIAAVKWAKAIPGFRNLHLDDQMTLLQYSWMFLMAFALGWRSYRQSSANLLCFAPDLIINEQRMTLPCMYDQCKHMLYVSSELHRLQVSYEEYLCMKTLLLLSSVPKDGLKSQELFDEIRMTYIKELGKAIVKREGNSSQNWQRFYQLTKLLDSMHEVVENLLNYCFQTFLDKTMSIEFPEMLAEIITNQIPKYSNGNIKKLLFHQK

CCCC1C2C(=O)N(c3ccccc3OC)C(=O)C2ON1c1ccccc1 (stereo not given)
inactive: activity change, negative = inhibition [1] 1.4% | activity change, negative = inhibition [2] 4.89% | activity, negative = inhibition [3] 0.927% | Potency [4] > 20.6 µM

Cc1cc(COc2ccccc2OCCN2CCN(C)CC2)no1
inactive: activity change, negative = inhibition [1] 21.4% | activity change, negative = inhibition [2] -13.9% | activity, negative = inhibition [3] -0.578% | Potency [4] > 20.6 µM

Cn1c(=O)c2c(nc(N3CCC(C(N)=O)CC3)n2CCSc2nc3ccccc3s2)n(C)c1=O
inactive: activity change, negative = inhibition [1] -0.203% | activity change, negative = inhibition [2] -5.54% | activity, negative = inhibition [3] 1.48% | Potency [4] > 20.6 µM

O=C(O)C1[C@H]2C(=O)N(Cc3cccs3)C[C@]23C=C[C@H]1O3 (stereo not given in full)
inactive: activity change, negative = inhibition [1] 4.68% | activity change, negative = inhibition [2] -3.3% | activity, negative = inhibition [3] 2.6% | Potency [4] > 20.6 µM

CN1CCN(CCCCC(=O)c2ccccc2)CC1
inactive: activity change, negative = inhibition [1] 16.6% | activity change, negative = inhibition [2] -15.1% | activity, negative = inhibition [3] 9.37% | Potency [4] > 20.6 µM

COc1ccc2[nH]cc(C(=O)CN(C)CCc3ccc(OC)c(OC)c3)c2c1
inactive: activity change, negative = inhibition [1] -10.3% | activity change, negative = inhibition [2] 11.6% | activity, negative = inhibition [3] 6.57% | Potency [4] > 20.6 µM

C/C(=C\C(=O)O)CC(=O)O
inactive: activity change, negative = inhibition [1] -2.96% | activity change, negative = inhibition [2] -2% | activity, negative = inhibition [3] 7.83% | Potency [4] > 20.6 µM

CCO/C(C)=N/n1c2nc3ccccc3nc2c2c(=O)n(CC(C)C)c(C)nc21
inactive: activity change, negative = inhibition [1] -19.8% | activity change, negative = inhibition [2] 12.6% | activity, negative = inhibition [3] -8.62% | Potency [4] > 20.6 µM

c1cncc(-c2nnc3sc(C4CCCCC4)nn23)c1
inactive: activity change, negative = inhibition [1] -18.8% | activity change, negative = inhibition [2] -20% | activity, negative = inhibition [3] -1.41% | Potency [4] > 20.6 µM

CCOc1nnnc2c1sc1nc(N3CCOCC3)c3c(c12)CC(C)(C)OC3
inactive: activity change, negative = inhibition [1] -7.69% | activity change, negative = inhibition [2] -17.4% | activity, negative = inhibition [3] -9.58% | Potency [4] > 20.6 µM

O=C(CCN1CCc2ccccc21)c1ccc2c(c1)OCCO2
inactive: activity change, negative = inhibition [1] 7.14% | activity change, negative = inhibition [2] -15.2% | activity, negative = inhibition [3] 2.96% | Potency [4] > 20.6 µM

COCCCn1c2nc3ccccc3nc2c2c(=O)n(CC3CCCO3)cnc21 (stereo not given)
inactive: activity change, negative = inhibition [1] 0.107% | activity change, negative = inhibition [2] -12.4% | activity, negative = inhibition [3] -0.209% | Potency [4] > 20.6 µM

C/C(=N\O)C(=O)NCCCNCCCN(C)C
inactive: activity change, negative = inhibition [1] 2.66% | activity change, negative = inhibition [2] -0.0528% | activity, negative = inhibition [3] 14.2% | Potency [4] > 20.6 µM

CC(C)(C)C1=Nn2c(nnc2C2CCCCC2)SC1
inactive: activity change, negative = inhibition [1] -2.23% | activity change, negative = inhibition [2] -6.37% | activity, negative = inhibition [3] 22.7% | Potency [4] > 20.6 µM

COCCOC(=O)c1c(C)nc(SCC(=O)Nc2ccc(C)cc2)c(C#N)c1-c1ccco1
inactive: activity change, negative = inhibition [1] -27.8% | activity change, negative = inhibition [2] -11.8% | activity, negative = inhibition [3] -18.9% | Potency [4] > 20.6 µM

O=C(c1coc(=O)c(Br)c1)N1CCCc2ccccc21
inactive: activity change, negative = inhibition [1] 11.9% | activity change, negative = inhibition [2] 0.236% | activity, negative = inhibition [3] 8.49% | Potency [4] > 20.6 µM

O=C1C=C(O)CC(c2cccs2)C1 (stereo not given)
inactive: activity change, negative = inhibition [1] -0.0121% | activity change, negative = inhibition [2] -1.83% | activity, negative = inhibition [3] -2.06% | Potency [4] > 20.6 µM

O=C(NC1(C(F)(F)F)C(=O)Nc2c1c(=O)[nH]c(=O)n2-c1ccccc1)c1cccnc1 (stereo not given)
inactive: activity change, negative = inhibition [1] -3.2% | activity change, negative = inhibition [2] 8.45% | activity, negative = inhibition [3] 3.92% | Potency [4] > 20.6 µM

COc1ccc2c(c1)n([O-])c1c([n+]2=O)CCC1
inactive: activity change, negative = inhibition [1] 13.4% | activity change, negative = inhibition [2] -5.03% | activity, negative = inhibition [3] 7.82% | Potency [4] > 20.6 µM

COCCCNc1nc2c(c(=O)n(C)c(=O)n2C)n1Cc1cccc(OC)c1
inactive: activity change, negative = inhibition [1] -8.39% | activity change, negative = inhibition [2] -4.82% | activity, negative = inhibition [3] -3.35% | Potency [4] > 20.6 µM

FC(F)(F)c1cccc(-n2cccc2/C=N/n2cnnc2)c1
inactive: activity change, negative = inhibition [1] 8.38% | activity change, negative = inhibition [2] -0.658% | activity, negative = inhibition [3] 10.7% | Potency [4] > 20.6 µM

COC(=O)CSCC(=O)Nc1cc2c(cc1C(C)=O)OCO2
inactive: activity change, negative = inhibition [1] -1.75% | activity change, negative = inhibition [2] 29.7% | activity, negative = inhibition [3] 9.85% | Potency [4] > 20.6 µM

Cc1ccc(-n2nc3cc(Cl)c(NC(=O)c4ccco4)cc3n2)cc1
inactive: activity change, negative = inhibition [1] 28.5% | activity change, negative = inhibition [2] -3.83% | activity, negative = inhibition [3] -1.11% | Potency [4] > 20.6 µM

COc1ccc(OC)c(N=C(C)C2=C(O)COC2=O)c1
inactive: activity change, negative = inhibition [1] -4.74% | activity change, negative = inhibition [2] 0.486% | activity, negative = inhibition [3] -3.94% | Potency [4] > 20.6 µM

Cn1c(=O)oc2cc(C(=O)c3ccccc3)ccc21
inactive: activity change, negative = inhibition [1] -10.8% | activity change, negative = inhibition [2] -9.48% | activity, negative = inhibition [3] 0.21% | Potency [4] > 20.6 µM
